ANO1 activ = activators or potentiators of mouse TMEM16A chloride channel; HEK293 TMEM16A/YFP-H148Q/I152L, iodide quench fluorescence; stronger effect = lower value; B-score at 10 µM; actives 0.3% (n = 340,000);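 active = fluorescence-ratio B-score plate-corrected deviation score at least 3 library SD below zero, with starting fluorescence score within 5 deviations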;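 also: channel opened by trigger with iodide after compound preincubation; score built on the fluorescence ratio of max minus min over baseline; more negative score means more quench and so TMEM16A activation or potentiation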
Target sequence (Q8BHY3 whole entry, looked up): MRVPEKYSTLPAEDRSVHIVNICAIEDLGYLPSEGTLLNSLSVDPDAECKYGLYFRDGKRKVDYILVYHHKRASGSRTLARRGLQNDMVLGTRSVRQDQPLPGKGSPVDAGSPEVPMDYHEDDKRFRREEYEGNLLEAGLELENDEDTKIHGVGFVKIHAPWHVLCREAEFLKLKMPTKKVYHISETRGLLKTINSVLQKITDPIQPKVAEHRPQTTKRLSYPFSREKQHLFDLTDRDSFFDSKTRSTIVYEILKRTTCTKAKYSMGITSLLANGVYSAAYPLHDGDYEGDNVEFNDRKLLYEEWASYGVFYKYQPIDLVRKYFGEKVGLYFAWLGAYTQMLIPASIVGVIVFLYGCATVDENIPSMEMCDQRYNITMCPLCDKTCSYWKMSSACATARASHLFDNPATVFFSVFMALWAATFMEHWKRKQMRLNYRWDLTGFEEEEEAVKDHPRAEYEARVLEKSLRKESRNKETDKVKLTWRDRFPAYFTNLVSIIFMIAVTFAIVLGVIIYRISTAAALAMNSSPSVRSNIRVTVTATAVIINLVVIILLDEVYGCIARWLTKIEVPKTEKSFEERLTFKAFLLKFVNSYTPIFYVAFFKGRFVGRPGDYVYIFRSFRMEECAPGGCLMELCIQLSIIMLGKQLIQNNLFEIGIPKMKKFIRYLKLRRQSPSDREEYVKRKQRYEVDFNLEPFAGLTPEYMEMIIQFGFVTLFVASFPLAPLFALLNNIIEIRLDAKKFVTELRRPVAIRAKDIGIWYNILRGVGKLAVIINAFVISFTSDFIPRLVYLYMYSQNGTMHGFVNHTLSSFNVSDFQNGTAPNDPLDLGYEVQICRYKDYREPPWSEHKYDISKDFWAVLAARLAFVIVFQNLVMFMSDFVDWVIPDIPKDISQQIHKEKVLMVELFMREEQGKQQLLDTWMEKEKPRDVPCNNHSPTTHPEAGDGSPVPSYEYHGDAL
TMEM16A inh = mouse TMEM16A channel inhibition, primary screen. Q8BHY3. HEK293 TMEM16A/YFP iodide influx fluorescence, ionomycin. normalized B-score (activity score, 25-100; higher = stronger inhibition) at 10 µM. actives 1.2% (n = 310,000). AID 588511;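 active = ratio plate-corrected score three or more library SD toward inhibition, starting fluorescence score within five deviations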;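 also: score derived from kinetic fluorescence span divided by baseline fluorescence per well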
CHT PAM = allosteric activators of human choline transporter CHT; CHT-expressing cells, membrane potential dye, choline EC20; stronger effect = higher value; LV-AA mutant CHT in HEK293 cells; AID 488977; B-score at 10 µM; actives 0.49% (n = 310,000);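 active = initial fluorescence not abnormally high and integrated response B-score, plate-corrected, over 3 SD above library mean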
CHT block = inhibitors of human choline transporter CHT | B-score at 10 µM | Q9GZV3 | CHT-expressing cells, membrane potential dye, choline response; stronger effect = lower value | actives 0.86% (n = 310,000);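 active = B-score over 3 SD under the library average, and starting fluorescence ratio not unusually high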;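 also: choline stimulus applied at its EC90 after an EC20 pre-addition; B-score computed on integrated fluorescence ratio after choline addition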
TMEM16A reconf = re-confirmation of mouse TMEM16A chloride channel inhibitors. shares compounds with TMEM16A inh. HEK293 TMEM16A/YFP-H148Q, iodide quench fluorescence; ionomycin added to raise cell calcium. inhibition, % at 10 µM. actives 39% (n = 2,300);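 active = mean duplicate percent inhibition, scaled so buffer wells are 0 and the reference blocker 100, over three buffer SD above buffer mean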
TMEM16A Ca cntr = alters calcium mobilization in TMEM16A HEK293 cells, counter-screen; TMEM16A/YFP HEK293, Fluo4 calcium mobilization; shares compounds with TMEM16A inh; actives 2% (n = 2,300); calcium response (% of ionomycin), % at 10 µM;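 active = duplicate-averaged calcium signal over 20% of the ionomycin maximum, relative to buffer baseline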;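 also: each well's signal is peak minus trough fluorescence divided by its pre-addition baseline; 0% = buffer wells and 100% = ionomycin wells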
Parental YFP cnt = counter-screen for TMEM16A inhibitors: effect in parental YFP-HEK293 cells. shares compounds with TMEM16A inh. iodide YFP quench, ionomycin. YFP ratio F(max-min)/F0 at 10 µM. 2,300 tested, under 10 active. AID 652233;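 active = yellow fluorescent protein signal ratio exceeding the buffer control mean by over 5 SD of those controls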;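 also: ratio is mean of duplicate wells from kinetic YFP trace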
ClC-1 inh = blocks the rat ClC-1 voltage-dependent chloride channel. 2,300 tested, under 10 active. shares compounds with TMEM16A inh. ratio percent, % at 10 µM. CHO ClC-1-YFP, iodide influx fluorescence quench; iodide control reads 0, buffer control 100;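 active = duplicate-mean ratio percent above the mean of iodide-only control wells, which defines zero, plus 5 of their SD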;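 also: higher percent means stronger block of ClC-1 iodide influx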
An asterisk follows results filed as active; i = inactive; · = not tested or not shown. The list is not random: actives were taken first. Their share in the collection is about 2.3%.

SMILES	ANO1 activ	TMEM16A inh	CHT PAM	CHT block	TMEM16A reconf	TMEM16A Ca cntr	Parental YFP cnt	ClC-1 inh
O=C(C=Cc1cccc(O)c1)c1ccccc1O	i	·	·	·	·	·	·	·
N#Cc1c(C(F)(F)F)cc(=O)n2c1[nH]c1ccccc12	i	100*	i	i	35.0%*	21.5%*	-1.04	-20.5
COc1ccc(C(c2nnnn2CCc2ccccc2)N2CCN(C)CC2)cc1OC (stereo unspecified)	i	·	·	·	·	·	·	·
COc1ccc(C(=O)N2CCCC(c3nc(-c4cccs4)no3)C2)cc1 (stereo unspecified)	i	25*	i	i	i	i	-1.1	-8.0
Cc1ccc(C)c(OCC(=O)NCCNC(=O)COc2cc(C)ccc2C)c1	i	100*	i	i	i	i	-1.25	-12.5
COc1ccccc1-c1c(C)nn2c(N3CCCCCC3)cc(C)nc12	i	100*	i	i	34.0%*	i	-0.822	-19.0
O=C(CCn1nnc2ccccc21)NNC(=O)C1CCCCC1	i	i	i	i	·	·	·	·
O=c1c2ccccc2nnn1COc1cccc(Cl)c1	i	i	i	i	·	·	·	·
Cc1nc(SCCOc2ccccc2F)[nH]c(=O)c1Cc1ccccc1	i	i	i	i	·	·	·	·
CCN1CCN(Cc2ccc(NC(=O)Nc3ccccc3OC)cc2)CC1	i	i	i	i	·	·	·	·
O=C(Nc1nc(-c2ccc(-c3ccccc3)cc2)cs1)C1CCCO1 (stereo unspecified)	i	100*	i	i	i	i	-0.901	-21.0
COc1ccccc1-c1nc(C#N)c(N2CCC(Cc3ccccc3)CC2)o1	i	100*	i	i	i	i	-1.09	-15.0
Cc1cc(C)c(-n2nnnc2SCC(=O)c2cccs2)c(C)c1	i	i	i	i	·	·	·	·
CC1=CC(C)(C)N(S(=O)(=O)c2ccc(F)cc2)c2ccccc21	i	25*	i	i	i	i	-1.02	-17.5
COc1ccc(C(CNC(=O)c2cc(S(=O)(=O)N3CCN(c4ccccc4)CC3)ccc2Cl)N(C)C)cc1 (stereo unspecified)	i	·	·	·	·	·	·	·
CCC1(c2ccccc2)NC(=O)N(CC(=O)Nc2cc(S(=O)(=O)N3CCCCC3)ccc2OC(C)C)C1=O (stereo unspecified)	i	i	i	i	·	·	·	·
Cc1ccc(NC(=O)COc2coc(CN3CCN(Cc4ccccc4)CC3)cc2=O)cc1	i	25*	i	i	i	i	-0.99	-9.5
Cn1c(Cc2ccccc2)nnc1SCC(=O)NC1CCCCC1	i	i	i	i	·	·	·	·
Cc1nn(C(=O)c2cc([N+](=O)[O-])ccc2Cl)c(C)c1Br	i	i	i	i	·	·	·	·
CC1(NC(=S)Nc2ccccc2)CCS(=O)(=O)C1 (stereo unspecified)	i	i	i	i	·	·	·	·
COc1cccc2c(=O)cc(C)n(CC(=O)Nc3ccccc3C)c12	i	i	i	i	·	·	·	·
CCOc1ccc(-c2nnc3ccc(SCc4ccc(C(=O)OC)o4)nn23)cc1	i	i	i	i	·	·	·	·
Cc1cccc(C)c1OCc1cc(C(=O)N(Cc2c(C)nn(C)c2C)C2CC2)no1	i	25*	i	i	21.5%*	i	-1.24	-13.5
CCCc1cc(C(N)=O)c(NC(C)=O)s1	i	100*	i	i	i	i	-0.924	-14.5
COc1ccccc1OC(C)c1nnc(SCC(=O)Nc2c(C)n(C)n(-c3ccccc3)c2=O)n1-c1ccccc1 (stereo unspecified)	i	i	i	i	·	·	·	·
O=C(Nc1ccc2c(c1)C(=O)N(CC1CCCO1)C2=O)c1cccc(Br)c1 (stereo unspecified)	i	100*	i	i	24.0%*	i	-0.991	-7.5
COc1ccccc1C(=O)NCC(c1ccco1)N1CCc2ccccc21 (stereo unspecified)	i	i	i	i	·	·	·	·
CC1CC(C)CN(CC(C)(C)NS(=O)(=O)c2ccc(Cl)cc2)C1 (stereo unspecified)	i	i	i	i	·	·	·	·

Compound activity (PubChem BioAssay)
